We go through 16 molecules from article PMC5540273 (PLoS ONE, 2017).

Test systems include ULK2; ULK3; VRK2; WEE1; WEE2; WNK1; WNK2; WNK3.
Holding throughout (details): concentration: 1 μM, replicates: in singlicate; n = 1
The test system of the next test is T1, VEGFR2.
T1 construct: gene KDR

The test system of a further test is T2, VPS34.
T2 construct: gene PIK3C3
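Note: KINOMEscan kinase panel screen.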

For the molecule `Cl.Fc1ccccc1COc1ccc(Nc2ncnc3ccc(-c4nnc(C(F)(F)F)o4)cc23)cc1Cl` [GW424170], the “%Inh” value in the test on ULK2 was determined as 0%; in the test with ULK3, 6%; with VEGFR2, 4%; with VPS34, 0%; in the test on VRK2 it was 0%; in the test on WEE1, 3%. For the same molecule, the “%Inh” value is recorded as 5% with WEE2, 7% with WNK1, 0% in the test on WNK2 and 15% in the test on WNK3.
On to `Fc1ccc(Nc2nccc(-c3c(-c4ccc(Cl)cc4)nn4ncccc34)n2)cc1F` [GW829058], for which the “%Inh” value in the test with ULK2 turned out to be 100%; in the test with ULK3, 33%; in the test on VEGFR2, 25%; in the test with VPS34 it was 5%; with VRK2, 34%; in the test with WEE1, 10%. The “%Inh” value in the test on WEE2 is on record as 2%; in the test with WNK1, 42%; in the test on WNK2, 0%; in the test with WNK3 it was 41%.
With `Cc1ccc(C)c(NC(=O)NCCNc2ccnc(Nc3ccc(F)cc3)n2)c1` [GSK1379878], the “%Inh” value was found to be 0% in the test on ULK2; 0% with ULK3; 0% with VEGFR2; 0% in the test on VPS34; 0% in the test with VRK2; 8% with WEE1. Also, the “%Inh” value in the test with WEE2 is listed as 0%; with WNK1, 0%; with WNK2, 9%; in the test with WNK3 it was 15%.
Take `COc1cc2c(Nc3cccc(NC(=O)c4ccccc4)c3)ncnc2cc1OCCCN1CCOCC1` [GSK223810]: the “%Inh” value with ULK2 amounted to 0%; with ULK3, 24%; with VEGFR2, 28%; in the test on VPS34, 0%; with VRK2, 10%; in the test with WEE1, 0%. Also, the “%Inh” value with WEE2 stood at 40%; in the test with WNK1, 4%; in the test on WNK2, 10%; in the test on WNK3, 0%.
For the molecule `N#Cc1ccc(Oc2ccc(Nc3ncnc4cc[nH]c34)cc2Cl)cc1`, the “%Inh” value in the test with ULK2 is reported as 34%; with ULK3, 30%; with VEGFR2, 12%; with VPS34, 0%; with VRK2, 3%; in the test with WEE1, 28%. The “%Inh” value in the test with WEE2 was 8%; in the test with WNK1, 0%; in the test on WNK2, 7%; with WNK3, 0%.
Regarding `Fc1cccc(COc2ccc(Nc3ncnc4nn5ccccc5c34)cc2Cl)c1` [GW689066], the “%Inh” value in the test on ULK2 turned out to be 0%; with ULK3 it was 2%; in the test with VEGFR2, 0%; in the test on VPS34, 60%; with VRK2, 28%; with WEE1, 0%. Also, the “%Inh” value is 0% with WEE2, 0% with WNK1, 0% in the test on WNK2 and 20% with WNK3.
With `Nc1nc(-c2ccc3c(N)n[nH]c3c2)cc(N2CCCCC2)n1` [GSK2228768], the “%Inh” value is recorded as 0% in the test with ULK2; 0% in the test with ULK3; 0% in the test on VEGFR2; 0% in the test with VPS34; 0% in the test with VRK2; 39% in the test on WEE1. The “%Inh” value in the test on WEE2, in the test with WNK1, in the test with WNK2 and in the test on WNK3 was 0% each time.
`COC(=O)c1cccc(NC(=O)NCCNc2ccnc(Nc3ccc(F)cc3)n2)c1` [GSK1379883]: the “%Inh” value worked out at 0% in the test with ULK2; 23% in the test on ULK3; 5% in the test on VEGFR2; 10% with VPS34; 0% in the test on VRK2; 39% in the test with WEE1. The “%Inh” value is recorded as 16% in the test with WEE2, 24% in the test with WNK1, 0% with WNK2 and 9% with WNK3.
In the case of `c1ccc(-c2ccc3c(-c4ccnc(Nc5ccc6c(c5)OCCO6)n4)cnn3n2)cc1` [GW818941], the “%Inh” value in the test on ULK2 is listed as 0%; in the test with ULK3, 15%; in the test with VEGFR2, 9%; with VPS34 it was 0%; with VRK2, 7%; in the test on WEE1, 2%. The “%Inh” value in the test with WEE2 is given as 0%; in the test with WNK1, 2%; with WNK2 it was 0%; with WNK3, 15%.
As to `Clc1cc(Nc2ncnc3cc[nH]c23)ccc1OCc1ccccn1`, the “%Inh” value was determined as 14% with ULK2; 21% in the test with ULK3; 6% in the test on VEGFR2; 13% in the test on VPS34; 9% with VRK2; 0% with WEE1. The “%Inh” value turned out to be 0% with WEE2, 0% in the test on WNK1, 1% in the test with WNK2 and 20% in the test on WNK3.
On to `Oc1ccc2ncnc(Nc3ccc(OCc4ccccc4)cc3)c2c1` [GI262866], for which the “%Inh” value is recorded as 0% in the test with ULK2; 4% in the test on ULK3; 0% with VEGFR2; 0% in the test with VPS34; 0% in the test with VRK2; 0% in the test on WEE1. Moreover, the “%Inh” value with WEE2, in the test on WNK1, in the test on WNK2 and in the test with WNK3 was 0% throughout.
For the molecule `Cn1cc(-c2ccc3c(c2)CCN3C(=O)Cc2cccc(C(F)(F)F)c2)c2c(N)ncnc21` [GSK2606414], the “%Inh” value is recorded as 0% in the test on ULK2; 3% in the test with ULK3; 0% in the test with VEGFR2; 22% in the test with VPS34; 20% in the test on VRK2; 0% with WEE1. Besides, the “%Inh” value in the test with WEE2 turned out to be 19%; in the test on WNK1, 3%; in the test with WNK2 it was 7%; with WNK3, 0%.
Consider `Cl.c1ccc(Cn2ncc3cc(Nc4ncnc5ccccc45)ccc32)cc1` [GW273749], for which the “%Inh” value in the test on ULK2 turned out to be 0%; in the test on ULK3 it was 5%; in the test with VEGFR2, 20%; in the test on VPS34, 0%; in the test on VRK2 it was 0%; in the test with WEE1, 10%. Also, the “%Inh” value in the test on WEE2 came to 3%; in the test on WNK1 it was 3%; in the test with WNK2, 3%; with WNK3, 0%.
For `CNc1nccc(-c2c(-c3ccc(F)cc3)ncn2C2CCN(C)CC2)n1` [SB-222903], the “%Inh” value was found to be 15% in the test on ULK2; 0% in the test with ULK3; 0% with VEGFR2; 0% in the test with VPS34; 16% with VRK2; 0% with WEE1. The “%Inh” value in the test with WEE2, in the test on WNK1, in the test with WNK2 and in the test with WNK3 was 0% throughout.
Take `Cc1ccc(NC(=O)c2cccc(C#N)c2)cc1-c1ccc(C(=O)Nc2ccncc2)cc1` [GSK1398463]: the “%Inh” value with ULK2 is on record as 0%; with ULK3 it was 15%; with VEGFR2, 11%; with VPS34, 0%; in the test with VRK2, 0%; in the test with WEE1, 0%. Moreover, the “%Inh” value in the test with WEE2 came to 0%; in the test on WNK1, 17%; in the test on WNK2, 6%; in the test with WNK3, 18%.
`Cl.O=S(=O)(c1cccc(F)c1)c1ccc(Nc2ncnc3cc(Br)sc23)cc1Cl` [GSK306886]: the “%Inh” value in the test with ULK2 worked out at 0%; in the test with ULK3, 8%; in the test with VEGFR2 it was 3%; in the test on VPS34, 0%; in the test on VRK2, 0%; in the test with WEE1, 20%. For the same molecule, the “%Inh” value with WEE2 turned out to be 9%; in the test with WNK1, 4%; in the test with WNK2 it was 9%; in the test on WNK3 it was 0%.
